Screening results: PubChem, several laboratories
ALR H2O2 inh – inhibitors of human sulfhydryl oxidase ALR. P55789. hit rate 3.8% among 290,000. purified ALR, DTT oxidation, H2O2 HRP-luminol luminescence. inhibition, % (concentration not given with the values);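 active = mean replicate inhibition above about 79%, with every replicate also reaching it, limit read from the data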
Target sequence (P55789 whole entry, looked up): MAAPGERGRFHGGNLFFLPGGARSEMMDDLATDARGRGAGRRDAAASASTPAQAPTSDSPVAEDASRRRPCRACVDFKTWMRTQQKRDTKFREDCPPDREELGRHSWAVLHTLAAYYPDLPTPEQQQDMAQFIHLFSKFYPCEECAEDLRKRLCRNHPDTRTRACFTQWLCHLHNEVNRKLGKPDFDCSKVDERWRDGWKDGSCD
ABHD5-PLIN5 inh – blocks binding of human ABHD5 to perilipin-5; Split G. princeps luciferase complementation, luminescence, 4 h; inhibition, % at 4 µM; hit rate 0.78% among 360,000; AID 602281;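 active = inhibition above the mean inhibition across every tested compound plus 3 SD, cut at about 22% in these data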
LANA-H2A inh – blocks KSHV LANA binding to histone H2A/H2B; Q9QR71; cell-free LANA-H2A/H2B peptide, fluorescence polarization; inhibition, % (concentration not given with the values); hit rate 0.6% among 320,000; in the data active = inhibition mostly above about 10%, no sharp cut-off; inactive = mostly below about 6.7%
rCAG RNA binder – r(CAG) repeat RNA binding | TO-PRO-1 dye displacement fluorescence | inhibition, % at 3 µM | hit rate 1.3% among 370,000 | AID 651821;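 active = inhibition above the plate cutoff, the mean of all test compounds on that plate plus 3 SD, cut at about 35% in these data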;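 also: higher means more dye released from RNA so lower well fluorescence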
Rtt109 HAT inh – blocks Candida albicans Rtt109/Vps75 acetyltransferase activity. hit rate 0.16% among 330,000. purified Rtt109/Vps75, ThioGlo CoA-SH fluorescence, 4 h. inhibition, % at 34.9 µM. Q5AAJ8;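 active = inhibition of at least 50% in every replicate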
Target sequence (Q5AAJ8 whole entry, looked up): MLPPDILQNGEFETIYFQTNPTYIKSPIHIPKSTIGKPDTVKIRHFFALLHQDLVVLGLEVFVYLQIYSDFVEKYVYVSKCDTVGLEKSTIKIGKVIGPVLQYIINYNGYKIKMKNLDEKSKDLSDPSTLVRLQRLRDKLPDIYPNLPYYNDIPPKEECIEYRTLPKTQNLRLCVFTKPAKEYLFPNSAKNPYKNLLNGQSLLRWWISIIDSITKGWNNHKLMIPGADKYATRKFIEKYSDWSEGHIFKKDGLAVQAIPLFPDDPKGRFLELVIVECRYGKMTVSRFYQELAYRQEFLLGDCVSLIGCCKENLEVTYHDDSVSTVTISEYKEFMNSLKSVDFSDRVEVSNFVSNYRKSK
PRMT1 inh – inhibitors of human PRMT1; Q99873; recombinant PRMT1, activity-based probe fluorescence polarization; inhibition, % at 2.79 µM; hit rate 1.3% among 370,000; AID 652257;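 active = inhibition above about 21% made by adding two undisclosed values, limit read from the data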
Numbers stand for hits; - = inactive; . = not tested or not shown. Most compounds without a hit are left out; they make up all but 5.9% or so of the library.

SMILES | ALR H2O2 inh | ABHD5-PLIN5 inh | LANA-H2A inh | rCAG RNA binder | Rtt109 HAT inh | PRMT1 inh
CC(=O)N1c2ccccc2C(c2ccccc2)=NCC1C(=O)NCc1ccccc1 (stereo not drawn) | . | . | . | - | . | -
CN1CC[C@@H]2CN[C@H](c3ccccc3Br)C[C@@H]21 | . | . | . | - | . | -
COC(=O)C1=Nc2ccccc2/C1=C\c1c(O)n(-c2ccc(OC)cc2)c(=O)[nH]c1=O | - | 37.6 | - | - | - | -
O=c1[nH]c(=S)[nH]c(O)c1N=Nc1ccc(SC(F)F)cc1 | 98.0 | - | - | - | - | -
COc1cc(/C=C2/C(=O)NC(=O)N(c3ccccc3)C2=O)ccc1O | - | - | - | - | - | -
Cc1cc(C)cc(OCCOc2cccc(C=C3C(=O)NC(=O)NC3=O)c2)c1 | - | - | - | - | - | -
CCOC(=O)[C@]12Cc3ccccc3[C@H]1N(C)C(=O)c1cc(OC)ccc12 | . | - | . | - | . | -
O=C(CN1C(=O)[C@@H](Cc2c[nH]c3ccccc23)N=C(c2ccccc2)c2ccccc21)NC1CCCCC1 | . | . | . | - | . | -
CCN1CCN(c2ccc(N)c(C)c2)CC1 | 95.5 | - | - | - | - | -
O=[As](O)(O)c1ccc(N=Nc2ccc(O)cc2)cc1 | 98.8 | - | - | - | - | -
Cc1ccc(OC(=O)N(C)C[C@H]2OCc3cnnn3CCCC(=O)N([C@H](C)CO)C[C@H]2C)cc1 | . | . | . | - | . | -
CC(C)C(NC(=O)OCc1ccccc1)P(=O)(Oc1ccccc1)Oc1ccccc1 (stereo not drawn) | . | . | . | - | . | -
CC/C(=N\Nc1ccccc1)c1c(O)n(C)c(=O)n(C)c1=O | . | - | - | - | - | -
COc1ccc2nc(-c3ccc(CN4CCC(n5nnc6ccccc65)CC4)cc3)c(-c3ccccc3)nc2c1 | . | . | . | - | . | -
C/C(=N\NC(=S)Nc1ccccc1)c1c(O)n(C)c(=O)n(C)c1=O | 91.9 | - | - | - | - | -
O=C(CN1C(=O)[C@@H](Cc2ccccc2)N=C(c2ccccc2)c2ccccc21)NC1CCCCC1 | . | . | . | - | . | -
CC(=O)Nc1ccccc1OP1(=O)COc2ccccc2OC1 | 80.8 | - | - | - | - | -
C[C@H]1CNCCN1c1ccc(N2CC[C@@H](O)C2)c(C#N)c1 | . | . | . | - | . | -
C1CCC(NC2CCCCC2)CC1 | - | - | 141.5 | - | - | -
COc1ccc2c(c1)C1OCCNC1CC2 (stereo not drawn) | . | - | . | - | . | -
Cc1cc(=O)oc2cc3c(cc12)CCCN3 | 93.4 | - | - | - | - | -
O=C(NCCN1CCC2(CC1)C(=O)NCN2c1ccccc1)c1ccc(Cl)c(Cl)c1 | . | . | . | - | . | -
CC(C)c1ccc(N=Nc2c(O)[nH]c(=O)[nH]c2=O)cc1 | - | - | - | - | - | -
O=C(O)c1cccc2c1NC(C(=O)O)C1CC(Sc3ccccc3[N+](=O)[O-])C(Cl)C21 (stereo not drawn) | - | - | . | 99.7 | 59.7 | 80.8
Oc1cc2c(cc1O)[C@H]1c3ccccc3CN[C@@H]1CC2 | 99.0 | . | - | . | . | .
SMILES | ALR H2O2 inh | ABHD5-PLIN5 inh | LANA-H2A inh | rCAG RNA binder | Rtt109 HAT inh | PRMT1 inh
Cc1cc(O)c2c(C)c(CC(=O)N3C[C@H]4C[C@@H](C3)c3cccc(=O)n3C4)c(=O)oc2c1 | 85.2 | - | - | - | - | -
N#CCC[C@H]1CC[C@]2(CCCN(Cc3ccccn3)C2)O1 | . | . | . | - | . | -
O=C(NCCN1CCC2(CC1)C(=O)NCN2c1ccccc1)c1cc(C(F)(F)F)ccc1C(F)(F)F | . | . | . | - | . | -
C=CCN1C(=O)/C(=C/c2cccs2)C(=O)NC1=S | 96.3 | - | - | - | - | -
CCOC(=O)[C@]12Cc3c(cc(OC)c(OC)c3OC)[C@H]1N(C)C(=O)c1cc(OC)ccc12 | . | 22.8 | . | - | . | -
O=C1NC(=O)N(c2ccccc2)C(=O)/C1=C/c1ccc(Sc2ccccc2)o1 | 96.8 | - | - | . | - | .
CC(=O)Nc1ccccc1C(=O)OCC(=O)c1ccccc1Cl | - | - | - | - | - | -
O=C1NC(=S)N(c2ccccc2)C(=O)C1C(c1ccncc1)C1C(=O)NC(=S)N(c2ccccc2)C1=O (stereo not drawn) | - | - | - | - | - | 28.2
COc1cccc(-n2c(/C=C/c3ccc(O)c(O)c3)nc3ccccc3c2=O)c1 | 91.1 | - | - | - | - | -
CC(=O)Nc1cc(C(=O)N2CCC3(CC2)OCCO3)ccc1Sc1ccc(C)cc1 | - | - | - | - | - | -
Nc1c(C(=O)NCc2ccco2)c2nc3ccccc3nc2n1Cc1ccc(F)cc1 | - | - | - | - | - | -
O=C1NC(=O)N(c2ccccc2F)C(=O)/C1=C/c1ccc(Sc2nc3ccccc3[nH]2)o1 | 97.6 | - | - | 45.8 | - | 25.0
O=C(O)C1CC2(Cl)C(Cl)=C(Cl)C1(Cl)C2(Cl)Cl (stereo not drawn) | . | - | . | - | . | -
N#Cc1ccc2nc(-c3ccc(CN4CCC(n5c(=O)[nH]c6cc(Cl)ccc65)CC4)cc3)c(-c3ccccc3)nc2c1 | . | . | . | - | . | -
Cc1ccccc1CCC[C@H](CC1CCCCC1)CN(C)C(=O)Oc1ccccc1 | . | . | . | - | . | -
COC(=O)C1C(OC(=O)c2ccccc2)CC2CCC1[N+]2(C)C (stereo not drawn) | . | . | . | - | . | -
CC(C)NC1(c2ccccc2)CCCCC1 | . | . | . | - | . | -
CCOc1cc(/C=C2/C(=O)NC(=O)N(c3ccc(CC)cc3)C2=O)ccc1OC(=O)c1cccs1 | - | 22.0 | - | . | - | .
Cc1ccc(OCCOc2cccc(C=C3C(=O)NC(=O)NC3=O)c2)cc1 | - | - | - | - | - | 22.2
COC(=O)C1=Nc2ccccc2/C1=C\c1c(O)n(-c2ccc(Br)cc2)c(=O)[nH]c1=O | . | - | - | - | - | -
COc1ccc(-n2c(/C=C/c3ccc(O)c(OC)c3)nc3ccccc3c2=O)cc1 | - | - | - | - | - | -
Brc1csc(N2CCNCC2)n1 | . | . | . | . | . | -
CC(=O)Nc1cc(C(=O)N2CCC3(CC2)OCCO3)ccc1Sc1ccc(F)cc1 | . | - | 28.8 | - | - | -
COc1ccc(Cn2c(N)c(C(=O)NCc3ccco3)c3nc4ccccc4nc32)cc1 | - | 22.2 | - | - | - | -
